Source: PubChem BioAssay (NCATS)
Records with an inconclusive call do not appear. The source made the active and inactive calls. Calls follow the shape of the dose curve; as a rule, active = well fitted inhibition curve with a large enough effect; inconclusive = small, poorly fitted or top-dose-only effect; inactive = flat fitted curve, though single readings scatter.

Assays:
Test in all cases: qHTS profiling for inhibitors of Plasmodium falciparum proliferation (AID 504749); also: nearly all actives have a fitted effect of over 60% in size
Details in all cases: P. falciparum in erythrocytes, SYBR Green DNA, 72 h; series mostly up to 28.7 µM
CP211 = system: CP211
Method in brief: (§1)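 SYBR Green fluorescence (ex 485 nm, em 535 nm) reports parasite DNA after 72 h compound exposure of infected red cells at 0.3% parasitemia, 2.5% hematocrit; signal normalized to 0.29 uM artemisinin and vehicle wells.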

CP215 = system: CP215
Method in brief: as §1

CP217 = system: CP217
Method in brief: as §1

CP237 = system: CP237
Method in brief: as §1

CP238 = system: CP238
Method in brief: as §1

CP247 = system: CP247
Method in brief: as §1

CP250 = system: CP250
Method in brief: as §1

CP252 = system: CP252
Method in brief: as §1

CP256 = system: CP256
Method in brief: as §1

CP260 = system: CP260
Method in brief: as §1

CP262 = system: CP262
Method in brief: as §1

CP265 = system: CP265
Method in brief: as §1

CP266 = system: CP266
Method in brief: as §1

CP268 = system: CP268
Method in brief: as §1

CP269 = system: CP269
Method in brief: as §1

CP286 = system: CP286
Method in brief: as §1

CP291 = system: CP291
Method in brief: as §1

CP297 = system: CP297
Method in brief: as §1

CP305 = system: CP305
Method in brief: as §1

CP203 = system: CP203
Method in brief: as §1

Measured: Potency
Potency is read from the fitted curve at half-maximal effect.

Oc1ccc(Cl)cc1
inactive: CP211 | CP215 | CP217 | CP237 | CP238 | CP247 | CP250 | CP252 | CP256 | CP260 | CP262 | CP265 | CP266 | CP268 | CP269 | CP286 | CP291 | CP297 | CP305

Nc1nc(N)nc(NC2CC2)n1
inactive: CP211 | CP215 | CP217 | CP237 | CP238 | CP247 | CP250 | CP252 | CP256 | CP260 | CP262 | CP265 | CP266 | CP268 | CP269 | CP286 | CP291 | CP297 | CP305

COC(=O)C(c1ccccc1)C1CCCCN1 (stereo not drawn)
inactive: CP203 | CP211 | CP215 | CP217 | CP238 | CP247 | CP250 | CP252 | CP256 | CP260 | CP265 | CP266 | CP268 | CP269 | CP286 | CP297 | CP305
active: CP237 12.6 µM

C[C@](O)(CS(=O)(=O)c1ccc(F)cc1)C(=O)Nc1ccc(C#N)c(C(F)(F)F)c1
inactive: CP211 | CP215 | CP217 | CP237 | CP238 | CP247 | CP250 | CP252 | CP256 | CP260 | CP262 | CP265 | CP266 | CP268 | CP269 | CP286 | CP291 | CP297 | CP305

O=C1CN=C(c2ccccc2)c2cc([N+](=O)[O-])ccc2N1
inactive: CP211 | CP215 | CP217 | CP237 | CP238 | CP247 | CP250 | CP252 | CP256 | CP260 | CP262 | CP265 | CP266 | CP268 | CP269 | CP286 | CP291 | CP297 | CP305

COP(=S)(OC)Oc1ccc(S(=O)(=O)N(C)C)cc1
inactive: CP211 | CP215 | CP217 | CP237 | CP238 | CP247 | CP250 | CP252 | CP256 | CP260 | CP262 | CP265 | CP266 | CP268 | CP269 | CP286 | CP291 | CP297 | CP305

O=C1c2ccccc2C(=O)c2ccccc21
active: CP265 10 µM
inactive: CP203 | CP211 | CP215 | CP217 | CP237 | CP238 | CP247 | CP250 | CP252 | CP256 | CP262 | CP266 | CP268 | CP286 | CP291 | CP297

CN1C(=O)CC(=O)N(c2ccccc2)c2cc(Cl)ccc21
inactive: CP211 | CP215 | CP217 | CP237 | CP238 | CP247 | CP250 | CP252 | CP256 | CP260 | CP262 | CP265 | CP266 | CP268 | CP269 | CP286 | CP291 | CP297 | CP305

O=c1oc2ccccc2c(O)c1Cc1c(O)c2ccccc2oc1=O
inactive: CP211 | CP215 | CP217 | CP237 | CP238 | CP247 | CP250 | CP252 | CP256 | CP260 | CP262 | CP265 | CP266 | CP268 | CP269 | CP286 | CP291 | CP297 | CP305

c1ccc2c(c1)sc1ccccc12
inactive: CP211 | CP215 | CP217 | CP237 | CP238 | CP247 | CP250 | CP252 | CP256 | CP260 | CP262 | CP265 | CP266 | CP268 | CP269 | CP286 | CP291 | CP297 | CP305

CCC(C)(C)c1ccc(O)cc1
inactive: CP203 | CP211 | CP215 | CP217 | CP237 | CP238 | CP247 | CP250 | CP252 | CP256 | CP260 | CP262 | CP265 | CP266 | CP268 | CP269 | CP286 | CP291 | CP297 | CP305

CN1CCC(O)(c2ccc(F)cc2)C(C(=O)c2ccc(F)cc2)C1 (stereo not drawn)
inactive: CP203 | CP211 | CP215 | CP217 | CP237 | CP238 | CP247 | CP250 | CP252 | CP256 | CP262 | CP265 | CP266 | CP268 | CP269 | CP286 | CP291 | CP297 | CP305

Clc1ccc2c(c1)C(c1ccccc1)=NCc1nncn1-2
inactive: CP211 | CP215 | CP217 | CP237 | CP238 | CP247 | CP250 | CP252 | CP256 | CP260 | CP262 | CP265 | CP266 | CP268 | CP269 | CP286 | CP291 | CP297 | CP305

CN1C(=O)COc2c(C(=O)NC3CN4CCC3CC4)cc(Cl)cc21 (stereo not drawn)
inactive: CP211 | CP215 | CP217 | CP237 | CP238 | CP247 | CP250 | CP252 | CP256 | CP260 | CP262 | CP265 | CP266 | CP268 | CP269 | CP286 | CP291 | CP297 | CP305

Nc1ccc([As](=O)(O)O)cc1
inactive: CP211 | CP215 | CP217 | CP237 | CP238 | CP247 | CP250 | CP252 | CP256 | CP260 | CP262 | CP265 | CP266 | CP268 | CP269 | CP286 | CP291 | CP297 | CP305

O=C(O)CCCc1ccc(N(CCCl)CCCl)cc1
inactive: CP203 | CP211 | CP215 | CP217 | CP237 | CP238 | CP247 | CP252 | CP256 | CP260 | CP262 | CP265 | CP266 | CP268 | CP269 | CP286 | CP291 | CP297 | CP305

CN1C(=O)NC(=O)C(C)(C2=CCCCC2)C1=O (stereo not drawn)
inactive: CP211 | CP215 | CP217 | CP237 | CP238 | CP247 | CP250 | CP252 | CP256 | CP260 | CP262 | CP265 | CP266 | CP268 | CP269 | CP286 | CP291 | CP297 | CP305

NCCc1ccc(O)cc1
inactive: CP203 | CP211 | CP215 | CP217 | CP237 | CP238 | CP247 | CP250 | CP252 | CP256 | CP260 | CP262 | CP265 | CP266 | CP268 | CP269 | CP286 | CP291 | CP297 | CP305

O=C1Nc2ccc(Cl)cc2C(c2ccccc2)=NC1O (stereo not drawn)
inactive: CP203 | CP211 | CP217 | CP237 | CP238 | CP247 | CP250 | CP252 | CP256 | CP260 | CP262 | CP265 | CP266 | CP268 | CP269 | CP286 | CP291 | CP297 | CP305

NC(=O)CS(=O)C(c1ccccc1)c1ccccc1 (stereo not drawn)
inactive: CP203 | CP211 | CP215 | CP217 | CP237 | CP238 | CP247 | CP250 | CP252 | CP256 | CP260 | CP262 | CP265 | CP266 | CP268 | CP269 | CP286 | CP291 | CP297 | CP305

CN1C(=O)CCS(=O)(=O)C1c1ccc(Cl)cc1 (stereo not drawn)
inactive: CP211 | CP215 | CP217 | CP237 | CP238 | CP247 | CP250 | CP252 | CP256 | CP260 | CP262 | CP265 | CP266 | CP268 | CP269 | CP286 | CP291 | CP297 | CP305

O=c1[nH]oc2c1CCNC2
inactive: CP211 | CP215 | CP217 | CP237 | CP238 | CP247 | CP250 | CP252 | CP256 | CP260 | CP262 | CP265 | CP266 | CP268 | CP269 | CP286 | CP291 | CP297 | CP305

CC(C)NC(C)C
inactive: CP203 | CP211 | CP215 | CP217 | CP237 | CP238 | CP247 | CP250 | CP252 | CP256 | CP260 | CP262 | CP265 | CP266 | CP268 | CP269 | CP286 | CP291 | CP297 | CP305

CNC(C)(C)Cc1ccccc1
inactive: CP203 | CP211 | CP215 | CP217 | CP238 | CP247 | CP250 | CP252 | CP256 | CP260 | CP262 | CP265 | CP266 | CP268 | CP269 | CP286 | CP291 | CP297 | CP305

Clc1cccc(SC2CCNCC2)n1
inactive: CP211 | CP215 | CP217 | CP237 | CP238 | CP247 | CP250 | CP252 | CP256 | CP260 | CP262 | CP265 | CP266 | CP268 | CP269 | CP286 | CP297 | CP305

C[C@]12CCC(=O)C=C1CC[C@@H]1[C@@H]2CC[C@]2(C)C(=O)CC[C@@H]12
inactive: CP211 | CP215 | CP217 | CP237 | CP238 | CP247 | CP250 | CP252 | CP256 | CP260 | CP262 | CP265 | CP266 | CP268 | CP269 | CP286 | CP291 | CP297 | CP305

C[C@]12CC[C@@H]3c4ccc(OC(=O)N(CCCl)CCCl)cc4CC[C@H]3[C@@H]1CC[C@@H]2O
inactive: CP211 | CP215 | CP217 | CP237 | CP238 | CP247 | CP250 | CP252 | CP256 | CP260 | CP262 | CP265 | CP266 | CP268 | CP269 | CP286 | CP291 | CP297 | CP305
